In general, AC50 refers to the concentration at which the activity in the assay is half-maximal.

The results in this text go back to PubChem BioAssay AID1851 (National Center for Advancing Translational Sciences (NCATS), 2009).

“And” between values parts separate entries of the source, which are not always exact repeats. Equal entries are not always repeated. Hit rate of the full screen: of about 16,000 compounds, about 4,000 (25%) were called active. Another 26% or so got no clear call; they are omitted. Calls come from the whole dose curve; as a rule, active = well fitted curve in the direction sought with a large enough effect; inconclusive = small, poorly fitted or top-dose-only effect, or effect the other way; inactive = no such curve, though single readings can be large or run the other way. The list is a sample of the results. Where a structure was tested more than once in an assay, its records may differ in their call.
% is set by controls: 0 for no effect and ±100 for the full control effect.

In the test the target is Cytochrome P450 2C9 (Homo sapiens) (UniProt P11712). Briefly: Cytochrome panel assay with activity outcomes. The note with it: recombinant CYP, pro-luciferin dealkylation, luminescence, p450-cyp2c9; series mostly up to 57.1 µM.
Chain of Cytochrome P450 2C9 (Homo sapiens) (P11712 whole entry, looked up): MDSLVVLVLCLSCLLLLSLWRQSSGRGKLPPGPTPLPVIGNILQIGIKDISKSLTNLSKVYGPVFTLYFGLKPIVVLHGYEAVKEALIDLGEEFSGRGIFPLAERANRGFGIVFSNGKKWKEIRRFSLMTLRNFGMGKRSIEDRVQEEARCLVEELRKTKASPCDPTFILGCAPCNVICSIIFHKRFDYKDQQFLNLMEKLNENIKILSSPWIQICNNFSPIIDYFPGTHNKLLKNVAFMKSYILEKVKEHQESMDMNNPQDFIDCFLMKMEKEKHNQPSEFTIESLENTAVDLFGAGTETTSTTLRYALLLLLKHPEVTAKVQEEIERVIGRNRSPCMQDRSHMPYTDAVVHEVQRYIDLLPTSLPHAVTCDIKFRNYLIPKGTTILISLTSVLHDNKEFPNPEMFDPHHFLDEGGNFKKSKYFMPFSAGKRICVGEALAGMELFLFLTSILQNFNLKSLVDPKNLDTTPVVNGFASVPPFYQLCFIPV
Take `Nc1nc(N)c(N=Nc2ccc(C(=O)O)c(O)c2)c(N)n1`: the activity, negative = inhibition was -6.7% [at 11.4 µM] (inactive). Same read-out and setting: with `Cn1c(=O)c2[nH]c(CCCCc3nc4c([nH]3)c(=O)n(C)c(=S)n4C)nc2n(C)c1=S` the figure was -2.51% [at 11.4 µM] (inactive). For the molecule `O=C(CSc1nc2ccccc2o1)Nc1ccccc1N1CCCCCC1`, the half-maximal activity concentration (AC50) was 12.6 µM (active). Regarding `c1ccc2c(CC3=NCCN3)cccc2c1`, the AC50 result is “inactive”. On the same count and under the same terms, to `CS(=O)(=O)Nc1ccc([N+](=O)[O-])cc1OC1CCCCC1` belongs “inactive”. Same read-out and setting: to `COc1ccc(-n2c(=O)[nH]cc(C(=O)Nc3ccc4c(c3)OCCO4)c2=O)cc1` belongs 7.08 µM (active). Same read-out and setting: with `COc1cccc(NC(=O)c2cc(-c3cccnc3)nc3c(Cl)cccc23)c1` the figure was 0.794 µM (active); with `CN(C)c1ncc2nc(-c3ccc(Cl)cc3)c(=O)n(Cc3cccs3)c2n1`, “inactive”. Turning to `Clc1ccc(Cn2c(CN3CCCC3)nc3ccccc32)cc1`, the activity, negative = inhibition is -38.8% [at 25.6 µM] (inactive). On the same count and under the same terms, to `O=C(O)c1ccc(S(=O)(=O)N=Nc2c(O)[nH]c3ccccc23)cc1` belongs 3.79% [at 11.4 µM] (inactive). Regarding `O=C(NCc1ccco1)Nc1cccs1`, the concentration at half-maximal activity (AC50) is 11.2 µM (active). For the molecule `CN(C)C(=O)c1ccc(-c2cncnc2-n2ccnc2)cc1`, the activity, negative = inhibition was 12.6% [at 2.29 µM] (inactive). `Cc1ccccc1Oc1ncnc2sccc12`: the AC50 entry was “inactive”. On the same count and under the same terms, to `Clc1cccc(Cl)c1NC1=NCCN1` belongs “inactive and 7.94 µM (active)”.

Take `C/C(CCc1ccc2c(c1)OCO2)=N\N=C1\NC(=O)CC(C(=O)Nc2ccccc2)S1` (configuration not stated): the AC50 is 7.94 µM (active). As to `COC(=O)C/C=C\[C@@H](C)[C@@H](/C=N\O[C@@H](C)c1cn([C@H]2COC[C@H]2O)nn1)OC`, the activity, negative = inhibition is -15.9% [at 11.4 µM] (inactive).

Consider `CC(=O)OC[C@H]1O[C@@H](O/N=C(\C)CCN2CCCc3nc(C)c(C)cc32)[C@H](OC(C)=O)[C@@H](OC(C)=O)[C@H]1OC(C)=O`, for which the activity, negative = inhibition was 18.1% [at 11.4 µM] (inactive). On to `COC(=O)c1c(NC(=O)C(C)(C)C)sc2c1C(C(=O)OC)CC2` (configuration not stated), for which the AC50 is 20 µM (active).

Regarding `COc1ncc2nc(C)c(=O)n(-c3ccccc3)c2n1`, the AC50 entry is “inactive”. As for `O=C(O)CONC(=O)c1cc(OCC(F)(F)F)ccc1OCC(F)(F)F`, the AC50 entry is “inactive”. On to `Cc1noc(C)c1C(=O)N1CCC2(CC1)CCN(c1ccncc1)CC2`, for which the AC50 was 10 µM (active). Same read-out and setting: to `COc1ccc2c(c1OC)C(=O)OC2[C@H]1c2c(cc3c(c2OC)OCO3)CCN1C` (some centres not stated) belongs 5.01 µM (active) and 2.51 µM (active). For `COCCn1c(=O)c(-c2ccc(Cl)cc2)nc2cnc(N(C)C)nc21`, the AC50 entry is “inactive”. Same read-out and setting: to `Cc1ccc(NC(=S)NC(=O)c2c(-c3ccccc3Cl)noc2C)cc1` belongs 1.41 µM (active). Same read-out and setting: with `O=C(NCc1ccccc1Cl)c1ccc2c(=O)n(CCCN3CCCC3=O)c(=S)[nH]c2c1` the figure was 8.91 µM (active); with `CCNc1ncc2nc(CCc3ccccc3)c(=O)n(Cc3ccc(F)cc3)c2n1`, “inactive”; with `COc1cccc(NC(=O)c2oc3ccccc3c2NC(=O)c2ccc3c(c2)OCO3)c1`, 3.55 µM (active). For the molecule `CC(=O)c1c(N2CCC(C(N)=O)CC2)nc(=S)n(-c2ccccc2)c1C`, the AC50 entry was “inactive”. With `COc1ccc(CCN2C(=O)C(Oc3ccccc3C)C2c2ccc3c(c2)OCO3)cc1OC` (configuration not stated), the AC50 was 7.94 µM (active). For `CCCCN(C(=O)Nc1ccc(OCC)cc1)C1CCN(C(C)=O)CC1`, the AC50 entry is “inactive”. As to `CN[C@]1(C)[C@H]2CC[C@@H](C2)C1(C)C`, the activity, negative = inhibition is -5.41% [at 25.6 µM] (inactive). The same measure, in the same setting: with `CC(C)=CCNc1ncnc2nc[nH]c12` the figure was -9.02% [at 11.4 µM] (inactive). The same measure, in the same setting: with `C=CC[C@@H]1C=C[C@H](O/N=C(\C)CCN2CCCc3nc(C)c(C)cc32)[C@H](CO)O1` the figure was 3.93% [at 11.4 µM] (inactive). For the molecule `O=C(Cc1ccccc1)NC1CCN(S(=O)(=O)c2ccc(C(=O)O)cc2)CC1`, the AC50 result was “inactive”.

For `CN1CCC[C@@H](CC2c3ccccc3Sc3ccccc32)C1`, the AC50 result is “inactive”. The same measure, in the same setting: with `CCN(CC)C(=O)C1=C(C)NC(=S)NC1c1cn(-c2ccccc2)nc1-c1ccc(Cl)cc1` (configuration not stated) the entry was “inactive”. Same read-out and setting: with `CCNC(=O)C/C(C)=N/NC(=O)C12CC3CC(CC(C3)C1)C2` the entry was “inactive”; with `CN(C)c1ncc2nc(-c3ccccc3)c(=O)n(Cc3ccc(F)cc3)c2n1`, “inactive”.

In the case of `COc1cccc(-c2ccc3ncnc(N4CCOCC4)c3c2)c1`, the activity, negative = inhibition is -6.77% [at 2.29 µM] (inactive).

As to `CCc1c(O)nc2sc3ccccc3n2c1=O`, the AC50 is 3.16 µM (active). As to `COc1ccc(NC(=O)N2CC3(CCN(C(=O)c4cnccn4)CC3)C2)cc1`, the AC50 result is “inactive”. As to `CCOC(=O)C[n+]1c(C)sc2ccc(OC)cc21`, the AC50 was 14.1 µM (active). `CN(C)CCNc1ccccn1`: the activity, negative = inhibition was 3.16% [at 11.4 µM] (inactive). Regarding `O=c1c2ccccc2nc2n1CCc1c-2[nH]c2ccccc12`, the AC50 result is “inactive”.

As to `O=c1[nH]c2ccccc2c2ccccc12`, the AC50 result was “inactive”. `O=S(=O)(c1cnccc1N1CCN(/N=C/c2ccccc2)CC1)N1CCCCC1`: the AC50 is 17.8 µM (active). Consider `O=C(CN1CCN(CC(=O)Nc2ccccc2Cl)CC1)Nc1ccc2c(c1)OCCO2`, for which the AC50 was 4.47 µM (active). Same read-out and setting: with `CCSC(=N)N` the entry was “inactive”. Take `O=C(O)c1ccc(Oc2nc3ccccc3s2)cc1`: the activity, negative = inhibition was -27% [at 11.4 µM] (inactive).

As to `COc1cc(/C=C2/C(=N)N3C=CSC3=NC2=O)ccc1OCCCOc1ccccc1C`, the AC50 is 0.708 µM (active). Still for that read-out and setting: with `CC(C)(C)C(=O)N(CCN(C(=O)C(C)(C)C)c1ccccc1)c1ccccc1` the figure was 15.8 µM (active).

As for `COC(=O)N1CCC2(CC1)CCN(c1ncccn1)CC2`, the AC50 result was “inactive”. `CC(C)=CC(=O)Nc1nnc(C(C)C)s1`: the AC50 was 10 µM (active). As to `O=C(Nc1ccccc1)N1CCCC2(CCN(S(=O)(=O)c3ccccc3)CC2)C1`, the AC50 is 10 µM (active). Still for that read-out and setting: to `O=C1/C(=C\c2ccccn2)SC(=S)N1Nc1ncc(C(F)(F)F)cc1Cl` belongs 5.01 µM (active).

With `COc1cccc(Cn2c(=O)c(-c3ccccc3)nc3cnc(N4CCNCC4)nc32)c1`, the AC50 is 12.6 µM (active).

As for `O=C(O)C1(C(=O)O)CCN(S(=O)(=O)c2ccccc2)CC1`, the activity, negative = inhibition was -9.03% [at 11.4 µM] (inactive).

On to `COc1ccc(O[C@H]2C=C[C@@H](c3ccccc3)O[C@H]2COC(=O)CC/C(C)=N\O[C@@H](C)CN2CCCCc3nc(C)c(C)cc32)cc1`, for which the activity, negative = inhibition was -28.1% [at 11.4 µM] (inactive). `Cc1cccc(CNc2ncncc2-c2cccnc2)c1`: the activity, negative = inhibition was 1.46% [at 2.29 µM] (inactive). On to `N#C/C(=C\Nc1ccccn1)C(=O)C1CC1`, for which the activity, negative = inhibition is 2.34% [at 11.4 µM] (inactive). `Cc1cc2c(nc1C)CCCN2C[C@H](O)CN1CCCc2nc(-c3ccc(Br)cc3)ccc21`: the AC50 was 2.51 µM (active). On to `Cn1c(=O)cc(SCC(=O)NCCCN2CCOCC2)c2ccc(Cl)cc21`, for which the AC50 entry is “inactive”. Still for that read-out and setting: with `CSC1=C(C#N)C(c2ccccc2Cl)C2=C(N1)c1ccccc1C2=O` (configuration not stated) the figure was 1 µM (active); with `O=C(CCCCn1c(=S)[nH]c2ccsc2c1=O)NCc1ccco1`, 2.24 µM (active); with `CCn1c(-c2ccc3ncccc3c2)n[nH]c1=S`, “inactive”.

On to `N[C@@H](CCCP(=O)(O)O)C(=O)O`, for which the AC50 entry is “inactive”. Same read-out and setting: with `COC(=O)/C=C\c1cc(O)ccc1O` the figure was 7.94 µM (active); with `CCOc1ccc(-c2nnc(-c3ccncc3)o2)cc1`, 12.6 µM (active). On the same count and under the same terms, with `c1ccc2nc(-c3ccncc3)ccc2c1` the figure was 5.01 µM (active); with `Cc1cc(=O)[nH]c2c1c(C)nn2C1CCOC(C)(C)C1` (configuration not stated), “inactive”.

Regarding `COc1ccc(N2C(=O)CSC2c2cccc(F)c2)c(OC)c1` (configuration not stated), the AC50 result was “inactive”. The same measure, in the same setting: with `COc1ccc(-c2cc(C3CCN(c4cc(Cl)nc(N)n4)CC3)[nH]n2)cc1` the figure was 14.1 µM (active); with `Cc1nc2cnc(Nc3ccccc3)nc2n(Cc2cccs2)c1=O`, “inactive”. On the same count and under the same terms, with `Cc1ccc(Oc2ncc(CN3CCOCC3)s2)cc1` the entry was “inactive”; with `Cc1ccc(O)c(C(=O)c2cc(C#N)c(=O)n(-c3c(C)n(C)n(-c4ccccc4)c3=O)c2)c1`, 15.8 µM (active). As for `CCOc1ccc(-n2c(SCC(=O)Nc3ccc(OC)cc3OC)nc3c(c2=O)SCC3)cc1`, the AC50 is 4.47 µM (active).

On to `Nc1ncnc2c1c(-c1ccc(Oc3ccccc3)cc1)cn2C1CCCC1`, for which the AC50 is 31.6 µM (active).

As to `COc1cc2nc(N3CCN(C(=O)OCc4ccccc4)[C@H](C(=O)NC(C)(C)C)C3)nc(N)c2cc1OC`, the AC50 result was “inactive”.

On to `COCCn1c(=O)c(-c2ccc(OC)cc2)nc2cnc(Nc3cccc(OC)c3)nc21`, for which the AC50 entry is “inactive”.

`O=C(CC1CCCCC1)N1CCC(c2nc(-c3ccc(S(=O)(=O)N4CCCC4)cc3)no2)CC1`: the AC50 was 7.94 µM (active).

`O=C(Cc1ccccc1)NC(NC(=S)Nc1cc(Cl)ccc1Cl)C(Cl)(Cl)Cl` (configuration not stated): the AC50 was 0.562 µM (active). The same measure, in the same setting: with `O=C(NCCc1ccccc1)N1c2ccccc2Sc2ccccc21` the figure was 12.6 µM (active). Consider `O=c1c(-c2ccc(F)c(F)c2)nc2cncnc2n1Cc1ccccc1Cl`, for which the AC50 is 5.01 µM (active).

With `CCc1cccc(CC)c1NC(=O)CN(CC(=O)O)CC(=O)O`, the AC50 result was “inactive”. `COC(=O)c1cc(=O)[nH]c(=O)[nH]1`: the activity, negative = inhibition was 3.6% [at 11.4 µM] (inactive).

Regarding `CCNc1ncc2nc(-c3ccc(F)cc3)c(=O)n(C)c2n1`, the AC50 entry was “inactive”. On to `COC(=O)C/C=C\[C@@H](C)[C@@H](CO)NS(=O)(=O)c1ccc(C)cc1`, for which the activity, negative = inhibition is -7.12% [at 11.4 µM] (inactive). Still for that read-out and setting: with `CC1(C)NC(=O)N(c2ccc([N+](=O)[O-])c(C(F)(F)F)c2)C1=O` the figure was -28.7% [at 25.6 µM] (inactive).

Take `COc1cccc(-c2nccc(N(C)Cc3ccco3)n2)c1`: the activity, negative = inhibition is 2.63% [at 2.29 µM] (inactive). In the case of `Cc1ccc(C(=O)N/C(=C\c2ccc(Br)cc2)c2nc(=S)[nH][nH]2)cc1`, the AC50 is 8.91 µM (active). With `CCCC(C(=O)OCCN(CC)CC)(c1ccccc1)c1ccccc1`, the activity, negative = inhibition is -47.9% [at 25.6 µM] (inactive). For the molecule `N[C@@H](CSCc1ccc(I)cc1)C(=O)O`, the activity, negative = inhibition was 12.7% [at 11.4 µM] (inactive).
